Test results from the supplement of paper PMC9262897, “Low-cost anti-mycobacterial drug discovery using engineered E. coli” (Nature Communications, 2022).
Counter-ions that a name gives are not always drawn. ± gives the standard deviation of the averaged measurements.

The compounds below were run on E. coli TESEC Mtb DapB (assay: growth (OD600 after 10 h); higher = more growth (less inhibition)). Settings: arabinose induction (level): High; compound 0.1 mM; raw OD600 reference: median of DMSO wells […], cell-free background 0.041.
Method: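 TESEC E. coli strains in which the native enzyme is deleted and replaced by arabinose-inducible Mtb Asd, DapB, CysH or TrpD, each grown in its selective medium. Strains were screened against the Prestwick library at 0.1 mM and 1% DMSO in 384-well format at low and high arabinose induction. Growth is read as OD600 after 10 h in triplicate.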

SMILES	growth
O=c1[nH]cnc2c1ncn2[C@H]1CC[C@@H](CO)O1 [Didanosine]	0.18 ± 0.011
CN1CCN(C2=Nc3cc(Cl)ccc3Nc3ccccc32)CC1 [Clozapine]	0.17 ± 0.0049
N=C(N)NC(=O)Cc1c(Cl)cccc1Cl [Guanfacine hydrochloride]	0.19 ± 0.015
NS(=O)(=O)c1cc2c(cc1Cl)NC(C(Cl)Cl)NS2(=O)=O (stereo not given) [Trichlormethiazide]	0.191 ± 0.0022
CC(=O)NC[C@H]1CN(c2ccc(N3CCOCC3)c(F)c2)C(=O)O1 [Linezolid]	0.0899 ± 0.0032
CCN1C(=O)NC(c2ccccc2)C1=O (stereo not given) [Ethotoin]	0.217 ± 0.01
O=c1oc2ccccc2c(O)c1Cc1c(O)c2ccccc2oc1=O [Dicumarol]	0.18 ± 0.014
COc1ccc(C2CNC(=O)C2)cc1OC1CCCC1 (stereo not given) [Rolipram]	0.211 ± 0.0056
CC1=C(C(=O)O)N2C(=O)[C@@H](NC(=O)[C@H](N)c3ccc(O)cc3)[C@H]2SC1 [Cefadroxil]	0.192 ± 0.0046
CN1C(C(=O)Nc2ccccn2)=C(O)c2sccc2S1(=O)=O [Tenoxicam]	0.185 ± 0.0085
Cc1cc(/C=C/c2ccc3cc(N(C)C)ccc3[n+]2C)c(C)n1-c1ccccc1 [Pyrvinium pamoate]	0.0704 ± 0.0048
CC[C@H](C)[C@H]1O[C@]2(CC[C@@H]1C)C[C@@H]1C[C@@H](CC=C(C)C(O[C@H]3C[C@H](OC)[C@@H](O[C@H]4C[C@H](OC)[C@@H](O)[C@H](C)O4)[C@H](C)O3)[C@@H](C)C=CC=C3CO[C@@H]4[C@H](O)C(C)=C[C@@H](C(=O)O1)[C@]34O)O2 (stereo not given in full) [Ivermectin]	0.281 ± 0.035
Clc1ccc(COC(Cn2ccnc2)c2ccc(Cl)cc2Cl)c(Cl)c1 (stereo not given) [Miconazole]	0.0949 ± 0.0049
OCCN1C[C@H](O)[C@@H](O)[C@H](O)[C@H]1CO [Miglitol]	0.207 ± 0.031
Nc1ccn([C@H]2CC[C@@H](CO)O2)c(=O)n1 [Zalcitabine]	0.204 ± 0.015
CCN1CCCC1CNC(=O)c1cc(S(=O)(=O)CC)c(N)cc1OC (stereo not given) [Amisulpride]	0.224 ± 0.02
O=C1C(O)=C(O)C(=O)C(O)=C1O [Tetrahydroxy-1,4-quinone hydrate]	0.206 ± 0.021
c1ccc2c(c1)CCCc1cc(NCCN3CCOCC3)nnc1-2	0.179 ± 0.0094
CCN(CC)C(=O)/C(C#N)=C/c1cc(O)c(O)c([N+](=O)[O-])c1 [Entacapone]	0.138 ± 0.007
COC(=O)CCc1ccc(OCC(O)CNC(C)C)cc1 (stereo not given) [Esmolol hydrochloride]	0.195 ± 0.0058

Same assay, conditions: arabinose induction (level): Low; compound 0.1 mM; raw OD600 reference: median of DMSO wells 0.227, cell-free background 0.041

SMILES	growth
O=c1[nH]cnc2c1ncn2[C@H]1CC[C@@H](CO)O1 [Didanosine]	0.196 ± 0.048
CN1CCN(C2=Nc3cc(Cl)ccc3Nc3ccccc32)CC1 [Clozapine]	0.205 ± 0.0082
N=C(N)NC(=O)Cc1c(Cl)cccc1Cl [Guanfacine hydrochloride]	0.214 ± 0.026
NS(=O)(=O)c1cc2c(cc1Cl)NC(C(Cl)Cl)NS2(=O)=O (stereo not given) [Trichlormethiazide]	0.246 ± 0.041
CC(=O)NC[C@H]1CN(c2ccc(N3CCOCC3)c(F)c2)C(=O)O1 [Linezolid]	0.0871 ± 0.0054
CCN1C(=O)NC(c2ccccc2)C1=O (stereo not given) [Ethotoin]	0.243 ± 0.051
O=c1oc2ccccc2c(O)c1Cc1c(O)c2ccccc2oc1=O [Dicumarol]	0.199 ± 0.046
COc1ccc(C2CNC(=O)C2)cc1OC1CCCC1 (stereo not given) [Rolipram]	0.217 ± 0.0081
CC1=C(C(=O)O)N2C(=O)[C@@H](NC(=O)[C@H](N)c3ccc(O)cc3)[C@H]2SC1 [Cefadroxil]	0.222 ± 0.011
CN1C(C(=O)Nc2ccccn2)=C(O)c2sccc2S1(=O)=O [Tenoxicam]	0.18 ± 0.0088
Cc1cc(/C=C/c2ccc3cc(N(C)C)ccc3[n+]2C)c(C)n1-c1ccccc1 [Pyrvinium pamoate]	0.0798 ± 0.011
CC[C@H](C)[C@H]1O[C@]2(CC[C@@H]1C)C[C@@H]1C[C@@H](CC=C(C)C(O[C@H]3C[C@H](OC)[C@@H](O[C@H]4C[C@H](OC)[C@@H](O)[C@H](C)O4)[C@H](C)O3)[C@@H](C)C=CC=C3CO[C@@H]4[C@H](O)C(C)=C[C@@H](C(=O)O1)[C@]34O)O2 (stereo not given in full) [Ivermectin]	0.28 ± 0.041
Clc1ccc(COC(Cn2ccnc2)c2ccc(Cl)cc2Cl)c(Cl)c1 (stereo not given) [Miconazole]	0.134 ± 0.1
OCCN1C[C@H](O)[C@@H](O)[C@H](O)[C@H]1CO [Miglitol]	0.223 ± 0.029
Nc1ccn([C@H]2CC[C@@H](CO)O2)c(=O)n1 [Zalcitabine]	0.24 ± 0.04
CCN1CCCC1CNC(=O)c1cc(S(=O)(=O)CC)c(N)cc1OC (stereo not given) [Amisulpride]	0.239 ± 0.031
O=C1C(O)=C(O)C(=O)C(O)=C1O [Tetrahydroxy-1,4-quinone hydrate]	0.226 ± 0.0024
c1ccc2c(c1)CCCc1cc(NCCN3CCOCC3)nnc1-2	0.2 ± 0.013
CCN(CC)C(=O)/C(C#N)=C/c1cc(O)c(O)c([N+](=O)[O-])c1 [Entacapone]	0.172 ± 0.0056
COC(=O)CCc1ccc(OCC(O)CNC(C)C)cc1 (stereo not given) [Esmolol hydrochloride]	0.227 ± 0.019
